A selection follows.
aSyn UTR act: Activators via SNCA 5'UTR binding, MLPCN | alpha-synuclein 5'UTR reporter, activators screen | activity score, % (tested at 7.5 µM), hits read low | 7.1% of 300,000 active; in the data active = activity score below about -60%
Numbers without * were called inactive.

For Fc1ccccc1COc1ccc(C(=S)N2CCCC2)cc1 the results were aSyn UTR act -96*.
For CCn1cc(Br)c(C(=O)Nc2ccc(Cl)c(Cl)c2)n1 the results were aSyn UTR act -151*.
`Cc1cccc(-n2cc(-c3ccccc3)[nH]c2=S)c1` gave aSyn UTR act -108*.
Screening C/C(=N/OC(=O)C1CC1)c1cc(-c2ccc(Cl)cc2)no1 returned aSyn UTR act -133*.
Screening O=C(Nc1ccc2c(c1)CCCN2C(=O)c1ccco1)c1cc([N+](=O)[O-])ccc1Cl returned aSyn UTR act -94*.
CC(=O)c1cccc(NC(=S)NC(=O)c2ccc(Cl)cc2)c1 was read as aSyn UTR act -131*.
COc1ccccc1/C=N/NC(=O)c1csc(C)c1C was read as aSyn UTR act -78*.
`Oc1ccc(-c2cnc3ccccc3n2)cc1` gave aSyn UTR act -72*.
For Cc1nc2ccccc2c(=O)n1/N=C/c1cn(-c2ccccc2)nc1-c1cccs1 the results were aSyn UTR act -67*.
`Cc1ccc(OCC(=O)Nc2ccccc2F)cc1C` gave aSyn UTR act -178*.
CCOC(=O)c1ccc(CSc2nnc(-c3ccncc3)n2N)cc1 was read as aSyn UTR act -63*.
Screening Cc1cc(C(=O)N/N=C/c2cccc(Cl)c2Cl)no1 returned aSyn UTR act -108*.
Cc1cc(C(=O)CSc2nnnn2-c2ccccc2)c(C)n1CC1CCCO1 (configuration not stated) was read as aSyn UTR act -105*.
Cc1ccc2c(c1)NC(=O)c1cccnc1N2 was read as aSyn UTR act -140*.
Screening Clc1ccc(-c2cn3c(n2)-c2ccccc2C3)cc1Cl returned aSyn UTR act -67*.
Fc1cccc(/C=N/Nc2ccc(Cl)nn2)c1 was read as aSyn UTR act -116*.
For CN(C1=C(N2CCOCC2)C(=O)c2ccccc2C1=O)c1ccccc1 the results were aSyn UTR act 39.
`O=[N+]([O-])c1cccc2ccc(/C=C/c3ccc(Cl)cc3)nc12` gave aSyn UTR act -149*.
Screening COc1ccc(-c2cn3c(C)c(C(=O)Nc4cccc(NC(C)=O)c4)sc3n2)cc1 returned aSyn UTR act -100*.
`Cc1ccc(Cn2cccc(-c3nc4ccccc4s3)c2=O)cc1` gave aSyn UTR act -194*.
Screening O=C(Nc1ccc2c(c1)CCC2)c1ccc(Cl)nc1 returned aSyn UTR act -156*.
`Cc1ccsc1/C=N/N1CCN(c2ccccn2)CC1` gave aSyn UTR act -94*.
`O=C(Nc1ccccc1Cl)c1cc2ccccc2o/c1=N\O` gave aSyn UTR act -121*.
`CC(=O)n1c(Cl)c(NC(=O)CCl)c2ccccc21` gave aSyn UTR act -80*.
`O=C1N=C(N2CCCCC2)SC1=C1CCCCC1` gave aSyn UTR act -89*.
COc1ccc(/C=N/NC(=S)Nc2ccccc2)cc1 was read as aSyn UTR act -72*.
Screening Oc1ccc(-c2cccc(-c3ccc(O)cc3)n2)cc1 returned aSyn UTR act -68*.
Cc1c(C(=O)Nc2cccc(Cl)c2)c2ccccn2c1CCc1ccncc1 was read as aSyn UTR act -103*.
Screening O=C(Nc1ccccc1)Nc1cc(OCC(F)(F)F)cc(OCC(F)(F)F)c1 returned aSyn UTR act 74.
`CS(=O)(=O)Nc1cccc(C2=NN(S(C)(=O)=O)C(c3ccc4c(c3)OCO4)C2)c1` (configuration not stated) gave aSyn UTR act -86*.
For O=C(Nc1ccc2c(c1)oc1ccccc12)c1ccc2c(c1)OCO2 the results were aSyn UTR act -233*.
COc1ccccc1-c1nc(-c2ccccn2)no1 was read as aSyn UTR act 77.
`CN(C(=O)COC(=O)c1c2c(nc3ccccc13)/C(=C/c1cccc([N+](=O)[O-])c1)CCC2)C1CCS(=O)(=O)C1` (configuration not stated) gave aSyn UTR act 72.
For Cc1ccc(-c2nn(-c3ccccc3)cc2/C=N/n2c(-c3ccncc3)n[nH]c2=S)cc1 the results were aSyn UTR act -86*.
Screening Cc1nc2c(oc3ccccc32)c(=O)o1 returned aSyn UTR act -84*.
`N#CC1=C(N)OC2=C(CC/C2=C\c2ccccc2)C1c1ccccc1` (configuration not stated) gave aSyn UTR act -63*.
CC(/C=C/c1ccc(N(C)C)cc1)=N\N=C1\NC(=O)CC(C(=O)Nc2ccccc2)S1 (configuration not stated) was read as aSyn UTR act -73*.
Screening O=C(Nc1ccc(N2CCN(C(=O)c3ccccc3)CC2)cc1)c1ccc(Br)o1 returned aSyn UTR act -69*.
Screening O=C(Nc1ccc2c(c1)Cc1ccccc1-2)c1ccco1 returned aSyn UTR act -160*.
Screening CSc1ccccc1C(=O)Nc1ncc(C)s1 returned aSyn UTR act -63*.
For O=C(NNc1ncnc2ccccc12)c1cccc(Cl)c1 the results were aSyn UTR act -84*.
`CCOC(=O)C1CCN(C(=O)c2cc(COc3ccc(F)cc3F)on2)CC1` gave aSyn UTR act -144*.
Screening CN(CCc1ccccn1)C(=O)CCc1nnc(CCCc2ccccc2)o1 returned aSyn UTR act -91*.
C/C(=N\NC(=O)CCCNc1ccc(C)cc1)c1ccccn1 was read as aSyn UTR act 78.
For CCCC(=O)Nc1ccc(NC(=O)c2ccccc2Cl)nc1 the results were aSyn UTR act -76*.
For COc1cccc(Nc2nc(-c3ccc4c(c3)OCCO4)cs2)c1 the results were aSyn UTR act -227*.
For COc1ccc(-c2csc(NC(=O)c3ccc(C(C)(C)C)cc3)c2C(=O)O)cc1 the results were aSyn UTR act 43.
Screening COc1ccc(-c2nc(C3CCCCC3)no2)cc1OC returned aSyn UTR act -162*.
`O=C(CSc1ncnc2ccccc12)c1ccc2c(c1)OCCO2` gave aSyn UTR act -346*.
For COc1nc(NCCN2CCOCC2)nc(Nc2ccccc2)n1 the results were aSyn UTR act -101*.
`O=C(Nc1nccs1)c1cc([N+](=O)[O-])ccc1Cl` gave aSyn UTR act -68*.
`COC(=O)c1sc(-c2ccc(Cl)cc2)cc1N` gave aSyn UTR act -101*.
For CCn1c(-c2ccccc2)csc1=Nc1ccc(O)cc1 the results were aSyn UTR act -139*.
`O=C(NC(=S)Nc1ccc(O)cc1)c1ccccc1Cl` gave aSyn UTR act -161*.
`O=C(N/N=C\c1ccc(F)cc1)c1ccc(F)cc1` gave aSyn UTR act -132*.
For Fc1ccc(-c2nc(-c3cccs3)no2)cc1 the results were aSyn UTR act -134*.
Screening Cc1ccc(NC(=O)O/N=C/c2c(C)nn(C(C)(C)C)c2C)cc1Cl returned aSyn UTR act 77.
CCc1ccc(-c2ccc(C(=O)C(F)(F)F)[nH]2)cc1 was read as aSyn UTR act -80*.
For COc1ccc(NC(=O)C=C(C)C)cc1Cl the results were aSyn UTR act -122*.
For O=C(Nc1cccc2cccnc12)c1ccc(Br)o1 the results were aSyn UTR act -97*.
For Cc1ccnc(NC(=O)Nc2ccc3c(c2)N(C)C(=O)CS3)c1 the results were aSyn UTR act -97*.
`CCOC(=O)c1oc2nc3c(cc2c1N)CCCC3` gave aSyn UTR act -107*.
For Cc1cc(/C=c2\sc3nc4ccccc4n3c2=O)c(C)n1-c1ccc(C(=O)O)cc1 the results were aSyn UTR act -62*.
CCC(C)c1ccc(Nc2ncccc2C#N)cc1 (configuration not stated) was read as aSyn UTR act -176*.
